The entries come from a sample that favours hits as a whole.
RMI FANCM FP = disruptors of RMI1/RMI2 association with MM2 peptide – biochemical, fluorescence polarization, human, primary screen; RMI core complex (RMI1/RMI2) binding to FANCM MM2 peptide, human; RMI core complex with F-MM2 peptide; active compounds read low; FP signal (polarization) at 33 µM; 70,000 tested, 0.58% active; AID 1159607, 2016; in the data active means FP signal below about 40
An asterisk follows results filed as active.

SMILES	RMI FANCM FP
COc1ccc(N2C(=O)C(F)(F)C2c2ccc(Cl)cc2)cc1 (configuration not stated)	61
COc1ccc(-c2cc(-c3ccccc3)nc3sc(C(=O)Nc4nsc(-c5ccccc5)n4)c(N)c23)cc1OC	128
Cc1ccc(NC(=O)C2CCN(c3ccc(-c4ccco4)nn3)CC2)cc1F	61
Oc1c(Cl)cc(Cl)cc1C=NCC1CCC(CN=Cc2cc(Cl)cc(Cl)c2O)CC1 (configuration not stated)	10*
COc1ccc(OC)c(S(=O)(=O)N2CCC(c3nnc(-c4ccco4)s3)CC2)c1	60
COc1ccc(OC)c(S(=O)(=O)NCCOc2ccccc2)c1	61
Cc1cc(C)c(C2=NON3c4ccccc4N(C(=O)C(Br)C(C)C)N23)c(C)c1 (configuration not stated)	64
Cc1cccc(C)c1NC(=O)C(=O)NC1CCCC1	65
CN1C(/C=C/c2ccccc2Cl)=Nc2cccc3cccc1c23	47
CCOC(=O)c1ccc(NC(=O)CCCSc2nc3sc4c(c3c(=O)[nH]2)CCC4)cc1	59
CN(C)c1ccc(CCNC(=O)C(=O)Nc2ccc3c(c2)OCO3)cc1	84
CC(C)c1cc(=O)[nH]c(-n2nc(-c3cccs3)cc2NC(=O)/C=C\c2ccc3c(c2)OCO3)n1	26*
O=C1N=C(N2CCN(c3ccccc3F)CC2)S/C1=C\c1cccnc1	66
COc1ccc(C(=O)Nc2cc(C)nn2-c2nc3c(cnn3-c3ccc(F)cc3)c(=O)[nH]2)cc1OC	65
O=C(Nc1csc(-c2ccc(Oc3ccc(-c4nc(NC(=O)c5ccc(C(=O)c6ccccc6)cc5)cs4)cc3)cc2)n1)c1ccc(C(=O)c2ccccc2)cc1	25*
N#CCCC(C#N)(CCC#N)c1ccccc1	52
C=CCn1c(=O)c2c(nc3n(C4CCCC4)c(C)cn23)n(C)c1=O	63
CCn1c(SCC(=O)c2ccc(OC)cc2)nc2c([nH]c3ccccc32)c1=O	105
O=C(NCCOc1ccc2nnc(-c3cccc(F)c3)n2n1)Nc1ccccc1F	69
O=C1C2ON(c3ccccc3)C(/C=C/c3ccccc3)C2C(=O)N1Cc1ccccc1 (configuration not stated)	62
O=c1[nH]c2ccccc2n1CCc1ccccc1	57
COC(=O)Cn1c(=NC(=O)c2ccc(Br)s2)sc2cc(F)ccc21	65
Cc1cc(=O)oc2cc(O)ccc12	51
O=C(c1ccc(F)cc1F)N1CCN(c2ccc3nnc(C4CC4)n3n2)CC1	61
Cc1ccc2c(c1)N(C)C(=O)c1cc(NC(=O)c3cccs3)ccc1O2	60
SMILES	RMI FANCM FP
CNC(=O)Cc1csc(Nc2ccc(OC(F)(F)F)cc2)n1	61
O=C(/C=C/c1cccs1)Nc1nccs1	60
O=C(c1cn(-c2cccc(Cl)c2)nn1)N1CCN(c2ccccc2)CC1	59
COc1nc2c(c(=O)n(Cc3ccccc3)c(=O)n2C)n1C	62
COCCN1CCCc2ccc(NS(=O)(=O)Cc3ccc(Cl)cc3)cc21	-27*
O=C(NCCCS(=O)(=O)N1CCN(c2ccc(F)cc2)CC1)c1cnccn1	61
Cn1c(=O)c2c(O)c(C=Nc3cccc(Cl)c3Cl)c(=O)n(C)c2n(C)c1=O	45
N/C(Cc1ccc(-c2csnn2)cc1)=N/OC(=O)c1cc(Cl)cc(Cl)c1	113
COc1ccccc1-c1nnc(Nc2nc3ccc(F)cc3s2)o1	29*
O=c1c2scc(-c3ccccc3)c2ncn1Cc1cccc(Cl)c1	63
O=C(c1ccc2c(c1)OCCO2)N1CCCCC1	-20*
N#CCn1cnc2c(-c3ccccc3)csc2c1=O	62
O=c1c2scc(-c3ccccc3)c2ncn1Cc1cc(=O)n2ccccc2n1	-6*
CCCN1CCCc2cc(CCNC(=O)Cc3ccc(F)cc3)ccc21	28*
O=C(CSc1ccc2nnc(CCNC(=O)c3ccc(F)cc3)n2n1)Nc1cccc([N+](=O)[O-])c1	59
Nc1c(C(=O)c2ccc(F)cc2)sc2nc(-c3ccccc3)cc(-c3ccco3)c12	56
COc1cc(/C=C\C(=O)NCc2ccc3[nH]c4c(c3c2)CCCC4)cc(OC)c1OC	54
COc1ccc2sc(N(Cc3cccnc3)C(=O)/C=C\c3ccc([N+](=O)[O-])cc3)nc2c1	56
COc1ccc(-c2ccc(=O)n(CCCNC(=O)c3ccc4ccccc4n3)n2)cc1	68
O=C1c2ccc3ccccc3c2-c2cccc3cccc1c23	-54
CCCc1noc(C)c1C(=O)O	-5*
CCOC(=O)c1c(-c2ccccc2)oc2c1cc(NS(=O)(=O)c1ccc(C)cc1C)c1ccccc12	60
CCC(=O)Nc1nnc(-c2ccc(Br)s2)o1	67
CC(C)N1CCc2c(sc(NC(=O)CCS(=O)(=O)c3ccc(Cl)cc3)c2C(N)=O)C1	55
Cc1onc(-c2ccccc2)c1C(=O)NC1C(=O)N2[C@@H]1SC(C)(C)[C@@H]2C(=O)O (some centres not stated)	9*
SMILES	RMI FANCM FP
CC(=O)N1N=C(c2ccccc2O)CC1c1ccc(F)cc1 (configuration not stated)	49
CCOc1ccc(S(=O)(=O)Nc2ccc3c(c2)CCC(=O)N3CCC(C)C)cc1F	66
CCc1ccc(S(=O)(=O)n2ccc(C)n2)cc1	62
CC1(C)C2CC[C@]3(C)C(C(=O)C=C4[C@H]5C[C@@](C)(C(=O)O)CC[C@]5(C)CC[C@]43C)[C@@]2(C)CC[C@@H]1O (some centres not stated)	53
CNC(C)C1CC2CCC1C2 (configuration not stated)	64
O=C(NCCn1ncc2c(=O)n(Cc3ccc([N+](=O)[O-])cc3)cnc21)c1ccccc1C(F)(F)F	66
Cc1ccnc(NC(c2ccco2)c2c(C)[nH]c3ccccc23)c1 (configuration not stated)	88
Cc1ccc(S(=O)(=O)N2CCN(c3ccc(-c4ccc(Cl)cc4)nn3)CC2)s1	70
Cc1cc(NCc2ccccn2)nc(-n2cc([N+](=O)[O-])cn2)n1	52
COc1ccc2sc(NCCN3CCOCC3)nc2c1	69
COc1cc(NC(=O)Cn2cccc(-c3nc(-c4ccc(C)cc4)no3)c2=O)cc(OC)c1	160
O=C(CSc1nc2c([nH]c3ccccc32)c(=O)n1-c1ccc([N+](=O)[O-])cc1)N1CCc2ccccc21	65
Cc1noc(C)c1S(=O)(=O)N1CCC(C(=O)O)CC1	56
Cc1ccc2nc(-c3ccc(OCC(=O)N=Nc4c(O)[nH]c5ccccc45)cc3)cc(-c3ccccc3)c2c1	20*
COc1ccc(S(=O)(=O)NCC(c2ccsc2)N2CCc3ccccc3C2)cc1Cl (configuration not stated)	63
Cc1ccccc1N1C(=O)c2cccc3c(C(=O)O)ccc(c23)C1=O	60
Cc1nc(-n2nc(-c3ccco3)cc2NC(=O)Cc2ccc(F)cc2)[nH]c(=O)c1C	61
O=C(CSCc1ccco1)Nc1cc(C(F)(F)F)ccc1Cl	60
COCc1cc(C)nc2oc(C(=O)c3ccccc3)c(N)c12	61
CN(/C=C1\Oc2cc(O)ccc2C1=O)Cc1ccccc1	14*
CC(C)=CCSc1nnc2c(n1)[nH]c1ccccc12	64
O=C1NC(=Nc2ccc(Cl)cc2)SC1Cc1cccc([N+](=O)[O-])c1 (configuration not stated)	62
CSc1ccccc1C(=O)Nc1sc2c(c1C(N)=O)CCN(C(C)C)C2	80
O=C1C=CC(=NS(=O)(=O)c2cc([N+](=O)[O-])ccc2Cl)C=C1	42
CCOC(=O)c1cc(C#N)c2ccccn2c1=O	33*
Oc1ccccc1/C=N\NC(=S)NC1CC2C=CC1C2 (configuration not stated)	53
Cn1c(=O)[nH]c(=O)c2c1n1c(-c3ccc(OCc4ccccc4)cc3)nnc1n2CCc1ccccc1	84
Cc1onc(-c2ccccc2Cl)c1C(=O)Nc1ccc2c(c1)COCO2	1*
CCN1CCc2c(sc(NC(=O)c3ccnn3C)c2C(N)=O)C1	68
O=C(Cc1cc(=O)[nH]c(SCc2ccccc2F)n1)Nc1ccc(F)c(F)c1	66
